Bioassay records (PubChem)
TDP1 cell noCPT = qHTS for Inhibitors of human tyrosyl-DNA phosphodiesterase 1 (TDP1): qHTS in cells in absence of CPT; DT40 Tdp1-/- hTDP1 cells, no CPT, ATP luminescence, 48 h; Potency, µM (titrated, usually from 46.2 µM), inactives show at the highest dose activity change, negative = growth inhibition, most hits filed as inhibitors; 420,000 compounds, 15% hits; AID 686978, 2013; further: nearly all actives have a fitted effect of over 55% in size
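Camptothecin absent (DMSO only). Human TDP1-complemented DT40 knockout cells, 400 cells/well, 37 °C for minimum 48 hr; ATP measured via CellTiter-Glo, 30 min dark incubation, luminescence.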
PLK1 PBD inh = inhibitors of human PLK1 polo-box domain binding; P53350; Plk1 PBD binding of FITC phosphopeptide, fluorescence polarization; Potency, µM, for the others: max response, negative = inhibition, hits mostly inhibitors; 360,000 compounds, 2.8% hits; further: series mostly up to about 57 µM; nearly all actives have a fitted effect of over 65% in size
TDP1 cell CPT = DT40-hTDP1 cell growth loss with CPT. chicken DT40 Tdp1-/-;hTDP1 cells + 20 nM CPT, ATP luminescence, 48 h. Potency, µM (highest dose often 46.2 µM), for the others: at the top dose activity change, negative = growth inhibition, most hits filed as inhibitors. 420,000 compounds, 12% hits; further: nearly all actives have a fitted effect of over 55% in size
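Chicken DT40 Tdp1-/- cells stably complemented with human TDP1 were seeded at 400 cells/well in medium containing 20 nM camptothecin, exposed to pin-transferred compounds, and grown at 37 °C for at least 48 hr. Viability was read as ATP luminescence.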
GCN5L2 inh = inhibitors of human GCN5L2 histone acetyltransferase; GCN5L2 HAT assay, ThioGlo1 CoA-SH fluorescence; Potency, µM (titrated, usually from 58.9 µM), for the others: at the top dose activity change, negative = inhibition, most hits filed as inhibitors; 390,000 compounds, 0.21% hits; AID 504327
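ThioGlo1-coupled HAT assay: 20nM GCN5L2, 70uM acetyl-CoA, 75uM H3(1-25) peptide, pH 7.5. Fluorescence read at 340/540nm at start and after 20 min at room temperature.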
TDP1 inh = blocks human tyrosyl-DNA phosphodiesterase 1. Q9NUW8. AID 485290. Potency, µM (highest dose often 130 µM), for inactives: top-dose activity change, negative = inhibition, usual class: inhibitors. recombinant TDP1, AlphaScreen DNA substrate cleavage. 350,000 compounds, 0.28% hits; further: nearly all actives have a fitted effect of over 40% in size
Target sequence (Q9NUW8 whole entry, looked up): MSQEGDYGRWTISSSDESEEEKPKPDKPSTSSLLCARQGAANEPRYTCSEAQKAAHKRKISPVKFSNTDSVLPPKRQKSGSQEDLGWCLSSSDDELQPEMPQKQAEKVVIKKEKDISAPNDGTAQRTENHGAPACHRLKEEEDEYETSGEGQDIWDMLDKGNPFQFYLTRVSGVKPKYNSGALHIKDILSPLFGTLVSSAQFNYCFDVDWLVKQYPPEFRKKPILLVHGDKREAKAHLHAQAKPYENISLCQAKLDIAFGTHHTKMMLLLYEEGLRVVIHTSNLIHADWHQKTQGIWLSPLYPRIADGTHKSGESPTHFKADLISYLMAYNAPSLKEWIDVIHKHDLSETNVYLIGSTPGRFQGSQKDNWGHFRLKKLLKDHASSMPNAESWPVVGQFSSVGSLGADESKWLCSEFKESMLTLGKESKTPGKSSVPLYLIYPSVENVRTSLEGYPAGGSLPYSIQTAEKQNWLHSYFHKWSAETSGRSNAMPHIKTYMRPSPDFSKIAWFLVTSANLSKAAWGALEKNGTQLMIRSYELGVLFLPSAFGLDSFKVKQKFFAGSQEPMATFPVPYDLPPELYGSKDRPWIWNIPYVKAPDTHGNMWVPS
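Compounds were preincubated with Tdp1 (1 nM final) for 15 min at room temperature before substrate (15 nM final) started a 5 min reaction; beads (10 ug/ml final) were then added for 10 min before AlphaScreen detection.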
VDR inh = blocks the human vitamin D receptor; P11473; VDR-SRC2-3 peptide fluorescence polarization, 2 h; Potency, µM, for inactives: max response, negative = inhibition, usual class: inhibitors; 400,000 compounds, 0.93% hits; AID 504847
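The screen uses fluorescence polarization to detect compounds that interfere with recruitment of the SRC2-3 coactivator peptide to VDR; plates are read after 2 h at room temperature.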
* = called active by the depositor; ? = inconclusive; . = no result given; ! = not active in a repeat; [ ] = remark or other dose. Rows were chosen to be rich in hits. Some 18% of all compounds tested hit in one or more screens of this group. The call rests on the fitted dose curve; in most records, active means well fitted curve in the direction sought with a large enough effect; inconclusive means small, poorly fitted or top-dose-only effect, or another doubt; inactive means no such curve, though single readings can be large; an effect the other way counts as inactive or inconclusive. On the % scale 0 is the no-effect control and ±100 the full control effect; potency means the concentration at half of the fitted maximal effect.

SMILES	TDP1 cell noCPT	PLK1 PBD inh	TDP1 cell CPT	GCN5L2 inh	TDP1 inh	VDR inh
COc1cc(CN(C(=O)c2ccc(C)cc2)c2ccccn2)cc(OC)c1OC	21µM*	.	18µM*	-6%	-2%	9%
COc1ccc(OC)c(S(=O)(=O)N2Cc3ccccc3CC2C(=O)Nc2ccc(Cl)cc2)c1 (stereo not given)	?	.	?	-9%	2%	-2%
COc1ccccc1-c1nn2c(C(F)(F)F)nnc2s1	-19%	-9%	-4%	-4%	2%	7%
CC1(C)CC(=O)C(N=Nc2ccc(C(F)(F)F)cc2[N+](=O)[O-])=C(O)C1	23µM*	3%	29µM*	-2%	11%	?
O=c1oc2cc(O)ccc2cc1-c1nc2ccccc2o1	?	11µM*	?	.	.	.
CC(=O)c1ccc(OC(=O)/C=C/c2ccccc2)cc1	-18%	1%	0%	-2%	.	-19%
Cc1ccc(Nc2nc(NCc3ccco3)nc3nccnc23)cc1	-17%	.	?	.	-10%	-2%
CC(C)(C)NC(=O)CN1CCN(C(=O)CCl)CC1	21µM*	-14%	23µM*	-6%	-11%	-8%
CC1(C(=O)Nc2cccc(C#N)c2)CCN1C(=O)c1ccccc1CCc1ccccc1 (stereo not given)	23µM*	-5%	?	.	.	.
Cc1ccc(C(=O)N2CCCN(c3nc4cc5c(cc4cc3C#N)OCO5)CC2)cc1	15µM*	0%	?	-10%	12%	-3%
Cc1cc(C(=O)Cn2ncc(Cl)c(Cl)c2=O)c(C)n1CC(F)(F)F	3.7µM*	-10%	4.6µM*	61%	4%	3%
CC(C)NC[C@@H](O)COc1cccc2ccccc12	21µM*!	-18%	30µM*!	-2%	15%[56.1 µM]	-5%
CC(C)NC(=O)C1C(c2ccc(C(F)(F)F)cc2)=Nc2ccccc2N1C(=O)c1cc2ccccc2[nH]1 (stereo not given)	?	-3%	?	.	.	.
CSc1ncccc1C(=O)OCc1nc2ccsc2c(=O)[nH]1	-18%	1%	-23%	-12%	3%	-7%
CC(=O)[C@H](CC(C)C)NC(=O)[C@@H](CC(C)C)NC(=O)[C@H](CC(C)C)NC(=O)OCc1ccccc1	0.19µM*	.	0.15µM*	-11%	10%[56.1 µM]	?
Cc1c(OC(C)C(=O)NCC(O)c2ccccc2)ccc2c3c(c(=O)oc12)CCCC3 (stereo not given)	?	-17%	23µM*	-15%	2%	-14%
COc1ccc(-c2nc(=S)c3ccc4ccccc4c3[nH]2)cc1	0%	-11%	11%	-2%	0%	5%
COc1cccc(CN2C(=O)C3(C(C#N)=C(N)OC4=C3C(=O)CCC4)c3ccccc32)c1 (stereo not given)	0.92µM*	0%	0.65µM*	-3%	3%	3%
O=C(Nc1ccccc1)N1CCC(c2nc(-c3ccc(S(=O)(=O)N4CCOCC4)cc3)no2)CC1	3.3µM*	6%	4.1µM*	1%	3%	3%
CCOc1ccc(NS(=O)(=O)c2cc(NC(=O)c3ccc(C)cc3)ccc2Cl)cc1	2.6µM*	8%	3.7µM*	-17%	0%	-1%
O=c1[nH]nc(CNc2cccc(C(F)(F)F)c2)c2ccccc12	15µM*	0%	26µM*	-2%	1%	-24%
CCCCSCc1nc2nc(Cl)c(Cl)nc2[nH]1	18µM*	5%	16µM*	.	.	.
O=C1CS(=O)(=O)C2(C(=O)Nc3ccccc32)N1c1cccc(Cl)c1 (stereo not given)	-22%	.	-19%	-22%	-2%	6%
CCC1Nc2ncnc(N3CCc4ccccc4C3)c2N(Cc2ccc(Br)cc2)C1=O (stereo not given)	?	1%	?	.	.	.
CCN(CC)S(=O)(=O)c1ccc(Nc2nc3ccccc3n3nnnc23)cc1	16µM*	-8%	23µM*	-21%	4%	4%
SMILES	TDP1 cell noCPT	PLK1 PBD inh	TDP1 cell CPT	GCN5L2 inh	TDP1 inh	VDR inh
COc1cccc(N2CCN(C(=O)Cn3nc(C)n4c(cc5c(OC)cccc54)c3=O)CC2)c1	-19%	.	1%	-4%	3%	-15%
COc1ccccc1-c1cccc([C@@H]2C[C@H]3[C@H](CON3C)CN2C(=O)C(C)(C)C)c1	1%	-10%	2%	.	.	5%
COc1ccc(C(c2c(O)cc(C)n(Cc3ccco3)c2=O)N2CCCCC2)cc1OC (stereo not given)	-1%	.	-11%	-6%	3%	21%
CCc1nc(Nc2ccc(N3CCN(C(C)=O)CC3)cc2)c2oc3ccccc3c2n1	13µM*	1%	21µM*	-22%	15%	14%
CC1C(=O)Nc2ccc(S(=O)(=O)N3CCN(c4cccc(C(F)(F)F)c4)CC3)cc2NC1=O (stereo not given)	-69%	-25%	26µM*	-3%	0%	13%
CCOC(=O)COc1ccc(C)cc1C(=O)c1ccn2nc(-c3ccc(Cl)cc3)cc2n1	?	.	?	1%	7%	4%
CCCOc1ccc(CNC(=O)Cn2ncn3c(cc4sc(CC)cc43)c2=O)cc1	?	.	?	-2%	5%	9%
Cc1cc(C)cc(-n2ccnc2SCC(=O)Nc2ccc(C)cc2C)c1	21µM*	.	16µM*	0%	13%	-7%
CCCCC(CC)CNC(=O)CCCCCn1c(=O)[nH]c2ccsc2c1=O (stereo not given)	23µM*	.	?	2%	-3%	-25%
Cc1nc(S(=O)(=O)N2CCN(c3cccc(Cl)c3)CC2)cn1C	-8%	.	-6%	3%	7%	21%
Cc1ccc2c(c1)N(C(=O)N1CCC(C(=O)NCCC3=CCCCC3)CC1)CC(C)O2 (stereo not given)	18µM*	.	?	-4%	3%	18%
CC1CCc2c(sc(NC(=O)c3cc(-c4ccc(F)cc4)on3)c2C(N)=O)C1 (stereo not given)	-1%	.	-7%	-5%	-1%	5%
CC(=O)Nc1ccc(NC(=O)C(C)OC(=O)C2CCN(S(=O)(=O)c3cccs3)CC2)cc1 (stereo not given)	-5%	-1%	-14%	0%	.	-5%
CCCn1c(=O)c(C(=O)Nc2ccccc2)c(O)c2ccccc21	?	2%	?	-4%	3%	12%
O=C(COC(=O)c1ccc(Cl)nc1)NCCc1ccc(F)cc1	3%	-12%	8%	0%	-4%	1%
